# Compound activity from PubChem BioAssay.
# Hits are enriched below; roughly 1.8% of the tested compounds scored in any of these assays.
# LANA-H2B inh = blockers of LANA interaction with H2A/H2B – biochemical, FP readout, HTS, primary screen | inhibition, % (no concentration beside the values) | Protein LANA1 (Human herpesvirus 8 type P (isolate GK18)), Q9QR71 | 0.6% of 320,000 active | cell-free LANA-H2A/H2B peptide, fluorescence polarization | AID 2629, 2010; in the data active means inhibition mostly above about 10%, no sharp cut-off; inactive means mostly below about 6.7%
# PKD1 kinase inh = inhibitors of human PKD1 kinase, biochemical, fluorescence polarization; Serine/threonine-protein kinase D1 (Homo sapiens), Q15139; inhibition, % (test concentration not listed); 0.056% of 200,000 active; PKD1 kinase fluorescence polarization assay; AID 797, 2007
# GRK2 aptamer HTS = compounds blocking aptamer binding on GRK2 – biochemical, human GRK2, bead flow cytometry, HTS, primary screen | AID 488847, 2010 | Beta-adrenergic receptor kinase 1 (Homo sapiens), P25098 | 0.59% of 330,000 active | inhibition of aptamer binding, % at 10 µM | FAM-aptamer displacement from GRK2;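 active means inhibition of aptamer binding above 40%, roughly 3 SD of noise, on plates passing a quality check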;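 further: median bead fluorescence of bound FAM aptamer so fluorescent compounds give negative values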
# HDAC3 inh = HDAC3 deacetylase inhibitors, primary screen, biochemical, fluorescence, cell-free homogeneous. Histone deacetylase 3 (Homo sapiens), O15379. recombinant HDAC3, fluorogenic peptide/trypsin coupled. inhibition, % at 8.3 µM. 0.15% of 320,000 active; in the data active means inhibition above about 26%, passing the limit was not always enough; inconclusive means no clear call, values can overlap the other calls
# Pemphigus Ab inh = inhibitors of pemphigus antibody binding to DSG3, primary screen, biochemical, bead-based, flow cytometry, scFv-GFP. binding (percent of control), % at 10 µM. Desmoglein-3 (Homo sapiens), P32926. DSG3-coupled beads, scFv-anti-DSG3-GFP binding; active compounds read low. AID 588358, 2011. 0.48% of 310,000 active;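 active means binding more than 3 SD below its plate's average and above zero; inconclusive means below that plate limit but binding exactly zero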;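 further: hits lower antibody fragment binding to DSG3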
# VLA-4 inh = inhibition in human VLA-4 binding assay, primary screen, VLA-4 allosteric modulator project, MLPCN library, flow cytometry, VLA-4 expressing cells. 0.2% of 330,000 active. ligand binding flow cytometry. AID 2557, 2010. inhibition, % (about 7 µM as worked out from the volumes in the protocol)
# Target sequence (P13612 whole entry, looked up): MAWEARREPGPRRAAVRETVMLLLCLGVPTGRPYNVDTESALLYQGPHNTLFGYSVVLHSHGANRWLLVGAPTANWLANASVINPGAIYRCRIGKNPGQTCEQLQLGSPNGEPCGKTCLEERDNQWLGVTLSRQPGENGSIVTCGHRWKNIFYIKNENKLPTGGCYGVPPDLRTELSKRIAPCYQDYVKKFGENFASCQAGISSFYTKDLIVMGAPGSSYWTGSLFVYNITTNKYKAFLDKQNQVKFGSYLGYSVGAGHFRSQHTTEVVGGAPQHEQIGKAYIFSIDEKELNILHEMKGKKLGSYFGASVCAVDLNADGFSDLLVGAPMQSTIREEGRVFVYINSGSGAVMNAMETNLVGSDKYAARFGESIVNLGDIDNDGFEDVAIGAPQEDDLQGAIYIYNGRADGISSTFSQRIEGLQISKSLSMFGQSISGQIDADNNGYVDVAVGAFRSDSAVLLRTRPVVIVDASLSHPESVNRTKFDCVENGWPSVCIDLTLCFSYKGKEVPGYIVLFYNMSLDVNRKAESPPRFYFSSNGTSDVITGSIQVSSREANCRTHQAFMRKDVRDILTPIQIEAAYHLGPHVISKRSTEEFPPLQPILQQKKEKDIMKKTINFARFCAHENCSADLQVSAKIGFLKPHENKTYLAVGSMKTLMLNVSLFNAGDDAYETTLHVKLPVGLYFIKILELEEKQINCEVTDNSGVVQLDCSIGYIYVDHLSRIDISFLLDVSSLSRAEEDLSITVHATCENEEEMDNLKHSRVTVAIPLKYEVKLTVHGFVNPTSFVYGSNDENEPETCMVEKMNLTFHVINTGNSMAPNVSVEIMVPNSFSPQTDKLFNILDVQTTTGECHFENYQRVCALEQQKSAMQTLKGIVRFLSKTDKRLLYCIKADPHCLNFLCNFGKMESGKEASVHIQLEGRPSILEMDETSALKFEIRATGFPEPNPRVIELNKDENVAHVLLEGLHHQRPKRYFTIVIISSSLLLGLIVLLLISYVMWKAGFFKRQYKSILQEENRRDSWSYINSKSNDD
# GRK2 CP1 = GRK2 aptamer-displacing inhibitors, retest, confirmation, biochemical, cherry pick 1, bead flow cytometry; 4% of 2,000 active; aptamer displacement, % at 10 µM; AID 504451, 2011; bead-bound GRK2, FAM-aptamer displacement; shares compounds with GRK2 aptamer HTS;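 active means aptamer displacement above 40%, near three times the noise of non-fluorescent compounds, on plates passing quality checks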;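 further: negative values mostly reflect intrinsic compound fluorescence rather than true enhancement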
# Aptamer quench = fluorescent aptamer quenching in GRK2 counter-screen dose response; fluorescence change (kMESF span), kMESF (test concentration not listed); Fluorescent RNA aptamer beads, flow cytometry; active compounds read high; 110 tested, under 10 active; AID 504521; shares compounds with GRK2 aptamer HTS;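 active means compounds whose bead fluorescence drops by more than 37 kMESF across the dose range, marking them as dye quenchers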
# Aptamer quench SP = quenches fluorescent RNA aptamer, GRK2 hit artifact; shares compounds with GRK2 aptamer HTS; Carboxyfluorescein RNA aptamer on beads, flow cytometry quenching; active compounds read low; fluorescence response (% of DMSO), % at 10 µM; 2,000 tested, under 10 active;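 active means compounds that quench the bead-bound fluorescent RNA probe, cutting fluorescence to under half of the solvent control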;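 further: counterscreen run without GRK2 so only probe quenching by compound is measured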
# GRK2 confirm 2 = GRK2 aptamer-displacing inhibitors, hit retest, confirmation, biochemical, cherry pick 2, bead flow cytometry; shares compounds with GRK2 aptamer HTS; 360 tested, under 10 active; AID 504782, 2011; bead-bound GRK2, FAM-aptamer displacement; inhibition of aptamer binding, % at 10 µM;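 active means inhibition of aptamer binding above 40%, about triple the noise seen with nonglowing compounds, on plates passing quality control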;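 further: negative values mostly come from compounds that fluoresce themselves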
# FAM quench SP = quenches fluorescent RNA aptamer, GRK2 hit artifact; shares compounds with GRK2 aptamer HTS; carboxyfluorescein RNA aptamer beads, flow cytometry quenching; active compounds read low; fluorescence response vs DMSO, % at 10 µM; 360 tested, under 10 active; AID 588494;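 active means response vs DMSO under 50%, meaning signal dropped by over half, treated as fluorescence quencher; inconclusive means no clear call, values can overlap the other calls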;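 further: labelled aptamer on streptavidin beads without GRK2 as a quench counter-screen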
# Hits are given with their value; n = inactive; u = inconclusive; x = no result given. Unless noted, no stated cut-off is given here; in the data, active means inhibition above about 50%; inactive means the rest.
SMILES,LANA-H2B inh,PKD1 kinase inh,GRK2 aptamer HTS,HDAC3 inh,Pemphigus Ab inh,VLA-4 inh,GRK2 CP1,Aptamer quench SP,others
O=C(c1ccc(CSc2nc3ccncc3[nH]2)cc1)N1CCN(c2cccc(Cl)c2)CC1,n,n,n,n,n,n,x,x,
Cc1ccc(-c2cn3nc(-c4ccccc4)c(-c4ccccc4)nc3n2)cc1,n,x,66,n,n,n,n,n,
C[C@@H]1CN([C@H](C)CO)C(=O)Cc2cc(NC(=O)Nc3ccccc3)ccc2O[C@@H]1CN(C)Cc1ccc2c(c1)OCO2,n,x,n,n,n,n,x,x,
CC[C@@H]1C=C(C(=O)O)[C@H](c2ccc(F)cc2)N1S(=O)(=O)c1ccc(C)cc1,n,x,n,n,n,n,x,x,
O=CN1c2ccccc2CSc2ccccc21,n,x,74,n,n,n,n,n,
Cc1ccc(C)c(NC(=O)C2CC(=O)N(C3CCCCC3)C2)c1 (stereo unspecified),n,x,n,n,n,n,x,x,
Cc1ccc2nc(SCC(=O)Nc3cccc(F)c3)nc(=O)n2c1,x,x,100,x,n,n,n,n,
CC(C)C(=O)c1c(C(C)C)nn2ccccc12,n,x,n,n,n,n,n,n,
C[N+]1(CN2C(=O)C3C4C=CC(C4)C3C2=O)CCCCC1 (stereo unspecified),n,x,n,n,n,n,x,x,
COc1ccc2c(c1)C(=O)N(c1ccccc1C)C(=O)C2(C)C,n,n,78,n,n,n,n,n,
CC(=O)c1ccc([N+](=O)[O-])c(CS(=O)(=O)c2ccc(Cl)cc2)c1,n,x,n,n,n,n,x,x,
O=C(OC1CCCCC1)c1ccc2c(c1)C1C=CCC1C(C(=O)O)N2 (stereo unspecified),x,n,x,x,x,x,x,x,
Cc1cc(F)ccc1NC(=O)c1cc(S(=O)(=O)N2CCc3ccccc32)cn1C,n,x,73.0,x,n,n,n,n,
CCCCn1c(N)c(N(CC(C)C)C(=O)c2ccncc2)c(=O)[nH]c1=O,n,x,n,n,n,n,x,x,
Nc1nc(NCc2ccccc2)nc(NCCO)c1[N+](=O)[O-],n,x,n,n,x,n,x,x,
CCCN1C(=O)C(=O)c2cc(Cl)ccc21,n,x,n,n,n,n,x,x,
O=C(O)c1c2c(nc3ccc(F)cc13)CCC2,n,n,72.0,n,x,n,n,n,
C[C@@H]1CN([C@@H](C)CO)C(=O)CCCn2nncc2CO[C@@H]1CN(C)C(=O)Nc1ccc(N2CCCCC2)cc1,x,x,x,x,n,x,x,x,
Cn1c(=O)c2c(ncn2CC(=O)Nc2cc(S(=O)(=O)N3CCCCC3)ccc2Cl)n(C)c1=O,n,x,n,n,n,n,x,x,
O=C(O)[C@H](Cc1ccccc1)NC(=O)N1CCN(c2ccc(F)cc2)CC1,n,x,93.0,n,n,n,n,n,
COc1cc2nc(-c3cccs3)oc(=O)c2cc1OC,n,n,74,n,n,n,n,n,
CC(COc1ccc(C(C)C)cc1)NC(=O)c1ccc(Br)o1 (stereo unspecified),n,x,n,n,x,n,x,x,
CN1CCN(C(=O)c2cc3nc(-c4ccc(Cl)cc4)cc(C(F)(F)F)n3n2)CC1,n,n,n,n,x,n,x,x,
COc1cccc(NC(=O)CCCCCN2C(=O)[C@@H]3Cc4ccccc4CN3C2=O)c1,n,x,n,n,n,n,n,n,
CC#CCOCC1CNC(=O)O1 (stereo unspecified),x,x,x,x,n,x,x,x,
SMILES,LANA-H2B inh,PKD1 kinase inh,GRK2 aptamer HTS,HDAC3 inh,Pemphigus Ab inh,VLA-4 inh,GRK2 CP1,Aptamer quench SP,others
CCN(CC(=O)NC(C)(C)C)C(=O)C(c1ccccc1)c1ccccc1,n,n,n,n,n,n,x,x,
C=C(C)C(=O)Nc1cccc(C2=NOC3(C2)C[C@@H](C(N)=O)N(C(=O)CCCCC)C3)c1 (stereo partly specified),n,x,98.0,n,n,n,90.1,n,Aptamer quench=n
CCOc1ccnc2c1c(=O)n(Cc1cc(OC)cc(OC)c1)c(=O)n2C,n,x,n,n,n,n,x,x,
COc1cc(CC(=O)OCC(=O)Nc2ccc(N(C)C)cc2)cc(OC)c1OC,n,x,n,n,n,n,x,x,
COc1ccc(-c2nn(-c3ccccc3)cc2CNCc2cccnc2)c(F)c1,n,n,47.0,u,x,n,n,n,
COc1ccc(NC(=S)NCc2cccs2)cc1,n,n,62.0,n,n,n,n,n,
CC1CN(S(=O)(=O)c2cccc(C(F)(F)F)c2)CC(C)O1 (stereo unspecified),n,x,n,n,n,n,x,x,
c1ccc2sc(N3CN(CCN4CCOCC4)CN(c4nc5ccccc5s4)C3)nc2c1,n,n,n,n,x,n,n,n,
C[C@H]1CN([C@@H](C)CO)S(=O)(=O)c2ccc(Br)cc2O[C@@H]1CN(C)C(=O)CCN1CCCCC1,x,x,x,x,n,x,x,x,
COc1ccc(NC(=O)CC2(CC(=O)O)CCCC2)cc1,n,x,n,n,n,n,x,x,
COc1ccc(CC(=O)Nc2cc(S(=O)(=O)N3CCCCC3)ccc2C)cc1OC,n,n,n,n,n,n,x,x,
Cc1csc(NC(=O)c2cc(C)on2)n1,n,x,n,n,n,n,x,x,
CCOc1ccc(NC(=O)CN(C)C(=O)c2ccc(COc3ccccc3)cc2)cc1OCC,n,x,n,n,n,n,n,n,
Cc1cc(C)c(C)c(S(=O)(=O)N2CCN(C(=O)c3cc(S(=O)(=O)N4CCOCC4)ccc3F)CC2)c1C,n,x,n,n,n,n,n,n,
